Results filed as inconclusive are left out. The source made the active and inactive calls. Unless noted, calls come from the whole dose curve; as a rule, active = well fitted curve in the direction sought with a large enough effect in the repeat runs; inconclusive = weak or mixed curves; inactive = no such curve, though single readings can be large; an effect the other way counts as inactive or inconclusive.
Tests used:
[1] = qHTS assay to identify small molecule agonists of H2AX (AID 1224845; active = well fitted activation curve with a large enough effect in the signal ratio in the repeat runs, not every such curve was filed as active; the % refers to the signal ratio)
In short: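 Wild-type CHO-K1 cells plated overnight, then exposed 3 hr at 37C to compounds at 15 concentrations (0.76% DMSO). Lysed, then HTRF anti-pH2AX(S139)-cryptate/anti-H2AX-d2 detection after 24 hr at room temperature; emissions 665 and 620 nm.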

[2] = qHTS assay to identify small molecule agonists of the hypoxia (HIF-1) signaling pathway (AID 1224846; active = well fitted activation curve with a large enough effect in the signal ratio in the repeat runs, not every such curve was filed as active; the % refers to the signal ratio)
In short: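 HRE-bla ME-180 beta-lactamase reporter cells in medium with 0.5% dialyzed FBS, pre-incubated 5 h then exposed to compounds 17 h at 37C, 5% CO2; reporter induction read with CCF4-AM FRET substrate.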

[3] = qHTS assay to identify small molecule antagonists of the estrogen related receptor (ERR) signaling pathway from Tox21 library (AID 1224848); note: nearly all actives have a fitted effect of over 50% in size
In short: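 Cells: ERR line, 2,000/well; 6 h preincubation 37 C/5% CO2. Cpd in DMSO via pin tool; 18 h, 37 C. ONE-Glo, 30 min RT, luminescence.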

[4] = qHTS assay to identify small molecule agonists of the estrogen related receptor (ERR) signaling pathway from Tox21 library (AID 1224849; calls by dose curve; note: nearly all actives have a fitted effect of over 15% in size)
In short: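 ERR reporter cells (NTP line) pre-incubated 6 hours at 37 C, then exposed to compounds for 18 hours at 37 C. ONE-Glo luciferase luminescence was read after 30 minutes at room temperature.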

[5] = qHTS RealTime-Glo MT Cell Viability Assay in HepG2 cells - 24 hour (AID 1224867); note: nearly all actives have a fitted effect of over 50% in size
In short: (§1)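 Cell number in HepG2 cultures estimated from NanoLuc luminescence generated by metabolic reduction of a prosubstrate by living cells. The homogeneous, nonlytic format allowed repeated reads at 0, 8, 16, 24, 32 and 40 h of compound exposure.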

[6] = qHTS RealTime-Glo MT Cell Viability Assay in HEK293 cells - 32 hour (AID 1224868); note: top concentration of the series differs between compounds; nearly all actives have a fitted effect of over 50% in size
In short: (§2)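 Homogeneous bioluminescent viability format in HEK293 cells (600 cells/well). Following 5 h at 37 C/5% CO2, 23 nL compound was pintooled; the signal was measured repeatedly during 40 h incubation.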

[7] = A CellTox Green Cytotoxicity Assay to monitor cytotoxicity in HEK293 cells - 0 hour (AID 1224869); note: nearly all actives have a fitted effect of over 50% in size
In short: (§3)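 HEK293 cells, 600/well, were preincubated 5 hours and then exposed to compounds at 37 C for up to 40 hours. A cell-impermeant cyanine dye staining dead-cell DNA was read by fluorescence at 0, 8, 16, 24, 32 and 40 h time points.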

[8] = qHTS RealTime-Glo MT Cell Viability Assay in HepG2 cells - 40 hour (AID 1224870); note: nearly all actives have a fitted effect of over 50% in size
In short: (§4)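 HepG2 cells mixed with RealTime-Glo MT reagents (NanoLuc plus cell-permeant prosubstrate) were seeded at 600 cells/well, incubated 5 h at 37 C/5% CO2, then pinned with compounds in DMSO; nonlytic luminescence tracked viability during 40 h treatment.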

[9] = A CellTox Green Cytotoxicity Assay to monitor cytotoxicity in HEK293 cells - 40 hour (AID 1224871); note: nearly all actives have a fitted effect of over 45% in size
In short: as §3

[10] = qHTS RealTime-Glo MT Cell Viability Assay in HEK293 cells - 16 hour (AID 1224872)
In short: as §2

[11] = qHTS RealTime-Glo MT Cell Viability Assay in HepG2 cells - 8 hour (AID 1224873); note: nearly all actives have a fitted effect of over 55% in size
In short: as §4

[12] = qHTS RealTime-Glo MT Cell Viability Assay in HEK293 cells - 40 hour (AID 1224874); conditions: RealTime-Glo luminescence; max response: stronger effect = lower value; note: nearly all actives have a fitted effect of over 50% in size
In short: (§5)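 600 cells/well were plated with the nonlytic NanoLuc/prosubstrate reagent, pre-incubated 5 h, then given 23 nL of compound in DMSO. Incubation at 37 C for 40 h, with luminescence from viable-cell-reduced substrate read repeatedly from 0 h.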

[13] = A CellTox Green Cytotoxicity Assay to monitor cytotoxicity in HEK293 cells - 24 hour (AID 1224875); note: series mostly up to about 77 µM; nearly all actives have a fitted effect of over 45% in size
In short: as §3

[14] = A CellTox Green Cytotoxicity Assay to monitor cytotoxicity in HepG2 cells - 16 hour (AID 1224876); note: nearly all actives have a fitted effect of over 45% in size
In short: (§6)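 HepG2 cells, 600/well, preincubated 5 h with CellTox Green dye, then exposed to Tox21 compounds in DMSO at 37 C for up to 40 h. Dead-cell DNA fluorescence read at the indicated time point.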

[15] = qHTS RealTime-Glo MT Cell Viability Assay in HepG2 cells - 32 hour (AID 1224877); note: nearly all actives have a fitted effect of over 55% in size
In short: as §1

[16] = A CellTox Green Cytotoxicity Assay to monitor cytotoxicity in HepG2 cells - 24 hour (AID 1224878); note: nearly all actives have a fitted effect of over 45% in size
In short: as §6

[17] = A CellTox Green Cytotoxicity Assay to monitor cytotoxicity in HepG2 cells - 40 hour (AID 1224879); note: nearly all actives have a fitted effect of over 40% in size
In short: as §6

[18] = A CellTox Green Cytotoxicity Assay to monitor cytotoxicity in HEK293 cells - 32 hour (AID 1224881); note: nearly all actives have a fitted effect of over 40% in size
In short: as §3

[19] = qHTS assay to identify small molecule agonists of H2AX - cell viability counter screen (AID 1224847; calls by dose curve; note: top concentration of the series differs between compounds; nearly all actives have a fitted effect of over 30% in size)
In short: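 For this counter screen, overnight-attached CHO-K1 cells received test compounds (15 concentrations, 0.76% DMSO final); 3 hr later at 37C, CellTiter-Glo reagent was added and luminescence recorded after 30 min at room temperature.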

[20] = qHTS RealTime-Glo MT Cell Viability Assay in HEK293 cells - 0 hour (AID 1224880)
In short: as §5
% is set by controls: 0 for no effect and ±100 for the full control effect.

OCCCCCO
inactive: Potency [1] | outcome [2] | Potency [3] | outcome [4] | outcome [5] | Potency [6] | outcome [7] | Potency [8] | Potency [9] | Potency [10] | outcome [11] | max response [12] 4.41% | outcome [13] | outcome [14] | Potency [15] | outcome [16] | Potency [17] | outcome [18]

CC(C)C[C@@H](N)C(=O)O
inactive: activation (H2AX phosphorylation) [1] -1.49% [at 31.6 µM] | activity change, negative = cytotoxicity [19] -4.41% [at 31.6 µM] | activity, negative = inhibition [3] 12.8% [at 19 µM] | activity change, positive = activation [4] 7.21% [at 19 µM] | activity change, negative = cytotoxicity [5] 3.14% [at 15.8 µM] | activity change, negative = cytotoxic [6] 5.13% [at 15.8 µM] | cytotoxicity [7] -0.288% [at 15.8 µM] | activity change, negative = cytotoxic [8] 2.01% [at 15.8 µM] | cytotoxicity increase [9] -2.15% [at 15.8 µM] | activity change, negative = cytotoxicity [10] 5.2% [at 15.8 µM] | viability change, negative = cytotoxic [11] 0.12% [at 15.8 µM] | max response [12] 5.97% | activity change [13] -2.57% [at 15.8 µM] | cytotoxicity increase [14] -14.3% [at 15.8 µM] | activity change, negative = cytotoxic [15] 4.67% [at 15.8 µM] | cytotoxicity [16] -14.3% [at 15.8 µM] | cytotoxicity increase [17] 0.791% [at 15.8 µM] | cytotoxicity increase [18] -1.55% [at 15.8 µM]

CN1[C@@H]2CC[C@H]1CC(OC(=O)C(O)c1ccccc1)C2 (some centres undefined)
inactive: Potency [1] | outcome [19] | Potency [3] | outcome [4] | outcome [5] | Potency [6] | outcome [7] | Potency [8] | Potency [9] | Potency [10] | outcome [11] | max response [12] 3.93% | outcome [13] | outcome [14] | Potency [15] | outcome [16] | Potency [17] | Potency [20] | outcome [18]

CNCCO
inactive: Potency [1] | outcome [2] | outcome [5] | Potency [6] | outcome [7] | Potency [8] | Potency [9] | Potency [10] | outcome [11] | outcome [13] | outcome [14] | Potency [15] | Potency [20] | outcome [18]

CCCCOCCOC(=O)COc1cc(Cl)c(Cl)cc1Cl
inactive: Potency [1] | outcome [2] | outcome [5] | Potency [6] | outcome [7] | Potency [9] | Potency [10] | outcome [11] | max response [12] 4.7% | outcome [13] | outcome [14] | Potency [15] | outcome [16] | Potency [17] | Potency [20] | outcome [18]

CC(C)(C)OC(=O)c1cccc(N)c1
inactive: Potency [1] | outcome [2] | outcome [5] | Potency [6] | outcome [7] | Potency [8] | Potency [9] | Potency [10] | outcome [11] | max response [12] -10% | outcome [14] | Potency [15] | outcome [16] | outcome [18]

CCCCCCCCCC[N+](C)(C)[O-]
inactive: Potency [1] | outcome [2] | Potency [3] | outcome [4] | Potency [6] | outcome [7] | Potency [8] | Potency [9] | Potency [10] | outcome [11] | max response [12] -6.97% | outcome [13] | Potency [15] | Potency [20] | outcome [18]

COc1c(N2CCNC(C)C2)c(F)cc2c(=O)c(C(=O)O)cn(C3CC3)c12 (centres undefined)
inactive: Potency [1] | outcome [2] | outcome [5] | Potency [6] | outcome [7] | Potency [8] | Potency [9] | Potency [10] | outcome [11] | max response [12] 14% | outcome [14] | Potency [15] | outcome [16] | Potency [20] | outcome [18]

Reference: PubChem BioAssay (Tox21)
